# According to PubChem BioAssay AID485346 (Sanford-Burnham Center for Chemical Genomics, 2010):
# Screen size: about 330,000 compounds; about 10,000 (3%) were called active. The sample as a whole holds a higher share of actives than the screen did. A number with no mark means an inactive call.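 Rule for the calls: active = inhibition of at least 50% at 8 µM in the primary screen; inactive = the rest.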
# Target: Protein Mdm4 (Homo sapiens) + E3 ubiquitin-protein ligase Mdm2 (Homo sapiens) (UniProt O15151+Q00987)
# Assay: disruptors of Mdm2/MdmX RING complex – cell-based, luminescence, split luciferase, SaOS-2, uHTS, primary screen (AID 485346)
# Details: SaOS-2 split-luciferase Mdm2/MdmX complementation, at 8 µM, active compounds read high
# Sequence of Protein Mdm4 (Homo sapiens) + E3 ubiquitin-protein ligase Mdm2 (Homo sapiens) (O15151 whole entry, looked up): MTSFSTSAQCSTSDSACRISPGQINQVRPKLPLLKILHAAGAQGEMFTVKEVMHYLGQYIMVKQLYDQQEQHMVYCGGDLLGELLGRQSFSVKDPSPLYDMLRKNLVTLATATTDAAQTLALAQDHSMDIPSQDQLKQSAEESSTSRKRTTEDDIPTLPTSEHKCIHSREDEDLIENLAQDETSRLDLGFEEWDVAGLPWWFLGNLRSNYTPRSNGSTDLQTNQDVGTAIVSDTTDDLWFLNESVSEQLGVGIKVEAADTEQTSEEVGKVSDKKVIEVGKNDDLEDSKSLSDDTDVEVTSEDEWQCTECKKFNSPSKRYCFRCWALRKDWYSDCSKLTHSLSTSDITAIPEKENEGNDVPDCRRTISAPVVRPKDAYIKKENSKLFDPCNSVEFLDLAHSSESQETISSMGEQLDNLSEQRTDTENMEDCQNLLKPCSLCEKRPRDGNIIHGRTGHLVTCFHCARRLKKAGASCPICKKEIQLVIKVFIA
# Sequence of Protein Mdm4 (Homo sapiens) + E3 ubiquitin-protein ligase Mdm2 (Homo sapiens) (Q00987 whole entry, looked up): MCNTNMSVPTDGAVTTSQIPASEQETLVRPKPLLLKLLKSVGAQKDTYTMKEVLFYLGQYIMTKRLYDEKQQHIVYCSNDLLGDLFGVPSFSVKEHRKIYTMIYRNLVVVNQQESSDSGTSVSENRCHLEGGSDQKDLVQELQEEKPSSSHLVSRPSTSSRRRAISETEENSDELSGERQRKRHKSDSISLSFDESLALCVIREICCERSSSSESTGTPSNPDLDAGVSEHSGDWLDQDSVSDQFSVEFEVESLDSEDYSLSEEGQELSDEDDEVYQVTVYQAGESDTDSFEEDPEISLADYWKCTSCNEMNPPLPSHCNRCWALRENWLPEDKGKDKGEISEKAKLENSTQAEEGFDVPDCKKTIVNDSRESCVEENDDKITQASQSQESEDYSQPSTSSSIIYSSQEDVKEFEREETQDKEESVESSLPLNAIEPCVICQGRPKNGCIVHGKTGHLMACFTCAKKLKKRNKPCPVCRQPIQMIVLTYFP
row,SMILES,inhibition
1,Cc1ccc(N(NC(=O)C(C)(C)O)C(=O)c2ccccc2)cc1C,-3.58%
2,C/C(CC(=O)Nc1ccc(N(C)C)cc1)=N\NC(=O)c1ccccc1F,11.6%
3,S=C1SCN(CCN2CCOCC2)CN1Cc1ccccc1,19%
4,O=C(Nc1ccc2c(c1)OCO2)c1ccc(N2C(=O)c3ccccc3C2=O)cc1,8.21%
5,CN(C)c1ccc2c(=O)[nH][nH]c(=O)c2c1,4.05%
6,Cc1c(NC(=O)Nc2ccccc2Cl)sc(=S)n1C,-28%
7,OC(CNCCc1ccc(Cl)cc1Cl)COc1ccccc1 (stereo unspecified),-3.6%
8,CC(C)(C)C1CCC(C(=O)Nc2cccnc2)CC1 (stereo unspecified),19%
9,COc1ccc2[nH]c3c(c2c1)CCN1C(=O)C(CC(=O)NCc2cccc(C(F)(F)F)c2)C[C@H](C(=O)N2CCOCC2)[C@@]31C (stereo partly specified),17.2%
10,C/C(=N\OCC(=O)O)c1ccc(Cl)cc1,-3.73%
11,COC(=O)Cn1nc(-c2ccccc2)c2cc(Cl)ccc21,10.1%
12,O=C(Nc1ccc(N2CCN(C(=O)C3CC3)CC2)cc1)c1cccs1,-10.3%
13,CC1CCC2CCCCC2N1C(=O)c1cc([N+](=O)[O-])cc([N+](=O)[O-])c1 (stereo unspecified),5.25%
14,Cc1nn(-c2ccccc2)c2sc(C(=O)N(Cc3ccco3)C(C)C(=O)NC(C)(C)C)cc12 (stereo unspecified),50.9% (active)
15,Cc1nc(-c2ccc(Cl)cc2)sc1C1(C)CC(c2ccc(Br)cc2)=NO1 (stereo unspecified),4.57%
16,CCN(CCCNC(=O)C1CCN(S(=O)(=O)c2cnc[nH]2)CC1)c1ccccc1,37.3%
17,Cc1cccc([C@H]2[C@@H]3C=CC[C@@H](C)[C@@H]3C(=O)N2Cc2ccccc2)c1,16.7%
18,COc1cc(C(C)=O)ccc1OC(C)C(=O)Nc1ccc(S(=O)(=O)N2CCCC2)cc1 (stereo unspecified),9.67%
19,CN(C(=O)CSc1nncc2ccccc12)C1CCCCC1,-30.3%

row,SMILES,inhibition
1,CC(C)NC(=O)CCCn1c(=S)[nH]c2cc3c(cc2c1=O)OCO3,-5.62%
2,COc1ccccc1NC(=O)CN(c1ccccc1OC)S(=O)(=O)c1ccccc1,-19.5%
3,O=C(NCCc1ccccc1)C1CCN(S(=O)(=O)c2ccc(Br)s2)CC1,18.6%
4,O=C(CCSCCc1ccccn1)Nc1nccs1,-7.99%
5,O=C1CCC/C=C/C[C@@H](CC(=O)N(CCO)Cc2ccccc2)C(=O)NC[C@H](c2ccccc2)O1,-21.8%
6,CN1C(=O)C2(OCCCO2)c2cc(Cl)ccc21,2.45%
7,O=C(/C=C/c1ccccc1)Nc1nnc(SCC(=O)c2ccc3ccccc3c2)s1,69.7% (active)
8,Cc1c(C)n(Cc2ccc(Cl)cc2)c2ccc(C(=O)NCCCN3CCOCC3)cc12,45.2%
9,Cc1nn(CCOc2ccc(Br)cc2)c(C)c1[N+](=O)[O-],18.2%
10,CC(C)(C)OC(=O)C[C@@H]1C/C=C\C[C@@H](CC(=O)N[C@H](CO)Cc2ccccc2)C(=O)NC[C@@H](c2ccccc2)OC1=O,13.2%
11,Cc1ccc(OCCCC(=O)Nc2ccc3c(c2)OCCO3)cc1,17%
12,Cc1ccc(-c2cn3cc([N+](=O)[O-])ccc3n2)cc1,-68.9%
13,CCCCCCSc1ccc([C@@H]2[C@@H]3C(=O)N(CC)C(=O)[C@@H]3[C@]3(C(=O)OC)CCCCN23)cc1OC,54.2% (active)
14,O=C(NCCc1ccccc1)Oc1ccc(Cl)cc1,11.2%
15,O=S(=O)(NCc1cccnc1)c1ccc(Br)s1,1%
16,CCOc1cc2[nH]c(=S)n(Cc3ccc(C(=O)N4CCN(C)CC4)cc3)c(=O)c2cc1OCC,91.7% (active)
17,CCC1CCCCN1CCCNC(=O)Cn1nc(-c2ccccc2)ccc1=O (stereo unspecified),5.14%
18,O=C(c1ccc(-n2cnnn2)cc1)N1CCN(C(c2ccccc2)c2ccccc2)CC1,12.3%
19,CC1(C(=O)N/N=C/c2cc3c(cc2Br)OCO3)CC1(Br)Br (stereo unspecified),31.2%

row,SMILES,inhibition
1,Cc1ccc(S(=O)(=O)N(Cc2ccccc2)c2ccccn2)cc1[N+](=O)[O-],23.2%
2,CCN([C@H](CO)C(C)C)S(=O)(=O)c1ccccc1Br,33.9%
3,CC1CN(C(=S)Nc2ccccc2F)CC(C)O1 (stereo unspecified),28.4%
4,CC(=O)c1cc(CN2CCC(C(=O)Nc3cccc(-c4cscn4)c3)CC2)cs1,19.1%
5,COc1ccccc1N1CCN(/N=C/c2ccc(O)cc2O)CC1,16.1%
6,CCCC(=O)NC(C)C(c1cccs1)N1CCN(c2ccccc2)CC1 (stereo unspecified),18.2%
7,COc1ccc2sc(-c3ccc(S(C)(=O)=O)cc3)c(C#Cc3cncn3C)c2c1,69.9% (active)
8,COCc1cc(C)n(CC(=O)NCC2CCCO2)c(=O)c1C#N (stereo unspecified),-12.8%
9,Oc1[nH]c2ccc(Br)cc2c1N=Nc1nn[nH]n1,13.6%
10,COC(=O)c1ccc(NC(=O)c2cc(Cl)ccc2OC)cc1,92.4% (active)
11,O=C(NCC1CCCO1)c1cc2c([nH]c3ccccc32)c(-c2ccc(F)cc2)n1 (stereo unspecified),69.3% (active)
12,CC1CCCCC1NC(=O)/C(C#N)=C/C=C/c1ccccc1[N+](=O)[O-] (stereo unspecified),99.6% (active)
13,N#Cc1cccc(NC(=O)COC(=O)c2ccccc2C(=O)c2ccc(Cl)c([N+](=O)[O-])c2)c1,98.1% (active)
14,CCOC(=O)c1csc(CCNC(=O)c2oc3c(Cl)cc(C)cc3c2C)n1,21.7%
15,Cn1c(N)c(C(=O)COC(=O)/C=C/c2cccc(C(F)(F)F)c2)c(=O)n(C)c1=O,21.9%
16,COc1ccc2[nH]c3c(c2c1)CCN1C(=O)C(CC(=O)NCCc2ccccn2)C[C@H](C(=O)N2CCOCC2)[C@@]31C (stereo partly specified),1.71%
17,O=C(NCc1ccccc1)C1=C[C@@H](C2CCCCC2)C[C@@H](OCc2ccc(CO)cc2)O1,55.5% (active)
18,COc1cccc(N(C(=O)C2COc3ccccc3O2)C(C(=O)NC2CCCCC2)c2ccc(O)cc2)c1 (stereo unspecified),5.54%
